Bioassay records (PubChem)
Rv3671c protease = Rv3671c (M. tuberculosis) protease inhibition; P9WHR9; inhibition, % at 5.96 µM; 320,000 compounds, 0.048% hits; in the data active = inhibition above about 38%;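 note: extracellular domain of Rv3671c used as enzyme; 0% = enzyme with DMSO and 100% = no enzyme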
Target sequence (P9WHR9 whole entry, looked up, the tested form may be a part): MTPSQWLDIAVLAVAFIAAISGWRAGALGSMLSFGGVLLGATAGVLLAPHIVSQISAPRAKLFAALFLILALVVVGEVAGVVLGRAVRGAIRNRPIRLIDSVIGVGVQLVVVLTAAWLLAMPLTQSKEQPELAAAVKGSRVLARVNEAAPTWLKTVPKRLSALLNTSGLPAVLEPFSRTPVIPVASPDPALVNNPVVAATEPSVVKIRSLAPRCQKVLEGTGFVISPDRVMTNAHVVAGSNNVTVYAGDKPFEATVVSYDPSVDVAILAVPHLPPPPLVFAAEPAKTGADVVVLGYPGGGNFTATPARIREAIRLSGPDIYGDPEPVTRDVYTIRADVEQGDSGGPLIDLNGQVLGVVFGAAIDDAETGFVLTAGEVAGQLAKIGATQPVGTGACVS
RecA splice inh = inhibitors of M. tuberculosis RecA intein splicing; P9WHJ3; cell-free RecA intein splicing, fluorescence; inhibition, % (concentration not given with the values); 290,000 compounds, 0.75% hits; AID 2221; in the data active = inhibition above about 30%;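 note: 0% = vehicle wells and 100% = reference inhibitor control wells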
Mtb UGM inh = Mtb UDP-galactopyranose mutase inhibition; P9WIQ1; purified UGM, fluorescence polarization probe displacement; inhibition, % at 10 µM; 320,000 compounds, 0.06% hits; AID 504406; in the data active = inhibition above about 10%, passing the limit was not always enough
Mtb hypoxia inh = inhibitors of hypoxia-regulated fluorescent reporter in Mycobacterium tuberculosis. M. tuberculosis hypoxia-regulated fluorescent reporter, fluorescence. fluorescence inhibition, % (no concentration beside the values). 300,000 compounds, 0.1% hits; in the data active = fluorescence inhibition mostly above about 23%, no sharp cut-off; inactive = mostly below about 17%
Mtb betalactam = beta-lactam sensitization of Mtb H37Rv. M. tuberculosis H37Rv growth with meropenem, percent inhibition. inhibition, % at 25 µM. 330,000 compounds, 0.27% hits; call rule not given here;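 note: growth measured after seven days incubation then overnight dye step; 0% = bacteria only wells and 100% = bacteria with antibiotic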
Active calls of the source: *; ? = inconclusive; / = not tested or not shown. Rows were chosen to be rich in hits. Some 0.77% of all compounds tested hit in one or more screens of this group.

SMILES	Rv3671c protease	RecA splice inh	Mtb UGM inh	Mtb hypoxia inh	Mtb betalactam
CCN(CC)c1ccc(/C=C2\C(=O)NC(=S)N(c3ccc(OC)cc3OC)C2=O)o1	-13.0	-3.7	3.6	53.9*	3.1
O=S1(=O)CCOCC(CC2CCCCC2)N1Cc1ccc(Cl)cc1 (configuration not stated)	/	/	/	5.6	/
O=C(Oc1cccc(OC(=O)c2ccco2)c1)c1ccco1	/	49.3*	5.3	12.2	23.5
COc1ccc(S(=O)(=O)Nc2ccc3c(c2)C(=O)N(C(C)CO)CC(C)C(CN(C)S(=O)(=O)c2ccc(F)cc2)O3)cc1 (configuration not stated)	/	/	/	-2.6	/
Cc1ccc2c(c1)-c1c(ssc1=S)C(C)(C)N2C(=O)CSC1=NCCS1	1.1	30.1*	1.6	1.4	?
CCOC(=O)c1c(NC(=O)COC(=O)c2ncc(Cl)c(Cl)c2Cl)sc(C(=O)N(C)C)c1C	3.2	38.1*	0.6	12.5	/
CN1CC(C(=O)N[C@]2(C)O[C@@]3(O)C4CCCN4C(=O)C(Cc4ccccc4)N3C2=O)CC2c3cccc4[nH]cc(c34)CC21 (some centres not stated)	/	/	/	-2.9	/
CCCC1OC2CC3C4CCC5=CC(=O)C=C[C@]5(C)C4C(O)C[C@]3(C)[C@]2(C(=O)CO)O1 (some centres not stated)	/	/	/	-8.2	/
COc1ccc(C2CC(=O)C=C(c3cccc(NC(C)=O)c3)C2)cc1 (configuration not stated)	/	/	/	1.4	/
O=C1C(Cl)=C(NCC2CCCO2)C(=O)N1c1ccccc1 (configuration not stated)	4.2	32.8*	0.7	-0.1	-2.5
COc1ccc(OCC(=O)NC(=S)Nc2ccc(N3CCOCC3)c(Cl)c2)cc1	-9.3	2.4	2.0	38.1*	-14.0
Cc1c(N2C(=O)/C(=C/c3ccccc3)SC2=S)c(=O)n(-c2ccccc2)n1C	-12.6	6.6	1.3	15.9	2.3
O=C1NC(=O)N(c2ccc3c(c2)OCO3)C(=O)/C1=C/c1ccc(N2CCCCC2)o1	-3.4	-1.1	2.5	19.7	2.9
CCC(C)Sc1ccc(C2N[C@@](C)(C(=O)OC)C3C(=O)N(CC)C(=O)C23)cc1 (some centres not stated)	/	/	/	17.6	/
COC(=O)[C@]1(C)NC(c2ccc(-c3ccc(F)cc3)cc2)C2C(=O)N(C)C(=O)C21 (some centres not stated)	/	/	/	14.6	/
Cc1ccc(NC(=S)/C(=C(\[O-])c2ccc(F)cc2)[n+]2ccccc2)cc1	0.1	30.3*	1.3	-1.4	1.8
CCn1c(O)c(N=Nc2cccc(S(=O)(=O)N3CCOCC3)c2)c(=O)n(CC)c1=S	2.3	59.0*	-0.8	14.7	-1.0
COC(=O)CCC(=O)OC1(C)C(=O)C2=CN(CCN3CCOCC3)C(c3ccc(OC)cc3)=CC2=C(Br)C1=O (configuration not stated)	-47.4	9.9	-1.1	/	3.5
CCN(CC)c1ccc(C=C2C(=O)N(C)C(=S)N(C)C2=O)o1	-22.9	-0.6	-3.1	45.8*	4.2
CC(C)CS(=O)(=O)C1=NN2C(=N)/C(=C\c3ccc(OC(=O)c4ccco4)cc3)C(=O)N=C2S1	-9.6	40.1*	-2.2	/	97.7
Oc1ccc(C=Nc2ccc3ncccc3c2)c(O)c1	-6.4	52.7*	-2.0	/	93.3
O=C1c2ccccc2-c2nnc(-c3ccc(O)cc3)cc21	-24.4	48.7*	1.4	5.4	57.6
COc1ccc(/C=N/NC(=O)c2nn(-c3ccc(C)c(C)c3)c(=O)c3ccccc23)cc1	-21.3	-1.5	5.3	/	3.0
CCOc1cc(C2C(C#N)=C(N)Oc3n[nH]c(C)c32)ccc1OCCN1CCOCC1 (configuration not stated)	-4.5	48.3*	-0.9	-6.1	-1.4
Cc1ccc(NC(=O)c2cc(S(=O)(=O)N3CCCCC3)ccc2N2CCOCC2)cc1S(=O)(=O)N(C)C	/	/	/	26.4*	/
SMILES	Rv3671c protease	RecA splice inh	Mtb UGM inh	Mtb hypoxia inh	Mtb betalactam
COc1ccc(C(=O)N2c3ccccc3C=CC2C#N)cc1 (configuration not stated)	6.4	6.2	1.0	-6.5	-0.1
CN(C)CCCN(C(=O)c1ccc2c(c1)CCCC2)c1nc2ccc(Cl)cc2s1	2.2	5.1	-1.7	38.3*	100.0
CCOC(=O)C1C2COc3cc(OC)ccc3C2N2C(=O)CN(CCc3c[nH]c4ccccc34)C(=O)[C@@]12C (some centres not stated)	/	/	/	11.2	/
CCOc1ccc(N2C(=O)NC(=O)/C(=C\c3ccc(N4CCOCC4)cc3C)C2=O)cc1	-0.6	/	1.0	-1.8	-1.0
CC(C)(C)c1cc(NC(=O)CCl)n(-c2ccccc2)n1	-1.0	38.1*	0.3	24.4	97.5
CC1=NN(c2ccc(C)cc2C)C(=O)C1C(c1ccccc1O)C1C(=O)N(c2ccc(C)cc2C)N=C1C (configuration not stated)	-165.5	77.6*	3.5	4.5	-1.3
COc1cc(/C=C2\C(=O)N(c3ccccc3)N=C2C)ccc1Oc1ccc([N+](=O)[O-])cc1[N+](=O)[O-]	-225.4	/	1.0	4.5	6.3
C=CCCC(Cc1ccc(F)cc1)C(=O)OC(CNC(=O)C(CC=C)CC(=O)N(CCO)Cc1ccccc1)c1ccccc1 (configuration not stated)	/	/	/	13.7	/
